This is part of a sample that, as a whole, favours compounds with a hit. Of some 79,000 tested, about 15% had one in any assay. Activity calls are given as the source filed them. Rule as the data show it: active = growth inhibition above about 70%; inactive = the rest.
Tests used:
[1] = NCI Yeast Anticancer Drug Screen. Data for the rad50EPP+ strain (AID 151);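 also: 0% = growth of vehicle-treated control cultures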; conditions: S. cerevisiae rad50 mutant strain, hits give high values
Procedure, shortened: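 Growth inhibition read against vehicle controls in rad50EPP+ yeast, a strain altered in DNA damage repair, after compound exposure.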

[2] = NCI Yeast Anticancer Drug Screen. Data for the mgt1 strain (AID 153); conditions: S. cerevisiae mgt1 mutant growth inhibition, hits give high values
Procedure, shortened: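 mgt1 yeast grown with test compound; read-out is growth inhibition versus vehicle-treated cultures.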

[3] = NCI Yeast Anticancer Drug Screen. Data for the rad50 strain (AID 155);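 also: 0% = growth of vehicle-only cultures of the same strain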; conditions: S. cerevisiae rad50 strain growth inhibition, hits give high values
Procedure, shortened: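 A DNA repair-deficient yeast mutant serves as the test organism; compound-induced growth inhibition is calculated against vehicle-treated cells.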

[4] = NCI Yeast Anticancer Drug Screen. Data for the mec2-1 strain (AID 157); conditions: S. cerevisiae mec2-1 strain, hits give high values
Procedure, shortened: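 Yeast mec2-1 mutant treated with compound. Readout: growth inhibition vs vehicle controls.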

[5] = NCI Yeast Anticancer Drug Screen. Data for the rad14 strain (AID 159);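 also: 0% = growth of vehicle-treated control cultures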; conditions: S. cerevisiae rad14 strain growth inhibition, hits give high values
Procedure, shortened: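 Vehicle-treated cultures served as the baseline for growth inhibition of a DNA repair-mutant yeast strain exposed to each compound.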

[6] = NCI Yeast Anticancer Drug Screen. Data for the sgs1 mgt1 strain (AID 161);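 also: 0% = growth of cultures given vehicle only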; conditions: S. cerevisiae sgs1 mgt1 strain, hits give high values
Procedure, shortened: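 Inhibition of yeast growth, normalised to vehicle-treated controls, is reported for a strain bearing genetic alterations in DNA damage repair.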

[7] = NCI Yeast Anticancer Drug Screen. Data for the CLN2oe strain (AID 163);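 also: 0% = growth of vehicle-only control cultures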; conditions: S. cerevisiae CLN2oe strain, hits give high values
Procedure, shortened: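 Read-out: yeast growth inhibition, expressed relative to vehicle-only controls. The strain bears an engineered cell-cycle alteration.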

[8] = NCI Yeast Anticancer Drug Screen. Data for the cln2 rad14 strain (AID 165);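 also: 0% = growth equal to vehicle treated cultures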; conditions: S. cerevisiae cln2 rad14 strain, hits give high values
Procedure, shortened: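 cln2 rad14 yeast strain; compound exposure; growth inhibition read vs vehicle controls.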

[9] = NCI Yeast Anticancer Drug Screen. Data for the bub3 strain (AID 167); conditions: S. cerevisiae bub3 mutant strain, hits give high values
Procedure, shortened: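 Inhibition values come from growth of compound-treated mutant yeast normalised to vehicle-treated controls.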

[10] = NCI Yeast Anticancer Drug Screen. Data for the wt2 strain (AID 169);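 also: 0% = growth of vehicle-treated yeast cultures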; conditions: S. cerevisiae wt2 strain growth inhibition, hits give high values
Procedure, shortened: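 Read-out: growth inhibition versus vehicle-treated control cultures after compound exposure of the yeast strain.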

[11] = NCI Yeast Anticancer Drug Screen. Data for the mlh1 strain (AID 171);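 also: 0% = growth of vehicle-treated control cultures of the same strain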; conditions: S. cerevisiae mlh1 strain growth inhibition, hits give high values
Procedure, shortened: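 Read-out: growth inhibition versus vehicle controls. Strain: engineered yeast with a defined DNA repair or cell cycle defect, compound-treated.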

[12] = NCI Yeast Anticancer Drug Screen. Data for the sgs1 strain (AID 173);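 also: 0% = growth of vehicle-only control cultures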; conditions: S. cerevisiae sgs1 mutant, hits give high values
Procedure, shortened: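 Read-out: yeast growth inhibition relative to vehicle controls, following compound exposure of a strain with a defined DNA repair/cell cycle alteration.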

[13] = NCI Yeast Anticancer Drug Screen. Data for the mlh1 rad18 strain (AID 175); conditions: S. cerevisiae mlh1 rad18 strain growth inhibition, hits give high values
Procedure, shortened: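 Yeast w/ defined DNA-repair lesions; compound exposure; growth vs vehicle controls → % inhibition.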

[14] = NCI Yeast Anticancer Drug Screen. Data for the rad18 strain (AID 177); conditions: S. cerevisiae rad18 mutant growth inhibition, hits give high values
Procedure, shortened: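 Readout: growth inhibition vs vehicle controls. Cells: genetically altered yeast strain, DNA repair defect.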

[15] = NCI Yeast Anticancer Drug Screen. Data for the wt1 strain (AID 149);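 also: 0% = growth of vehicle-treated wt1 cultures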; conditions: S. cerevisiae wt1 strain (SPY 50644) growth inhibition, hits give high values
Procedure, shortened: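 Vehicle-normalised growth inhibition; strain wt1; compound exposure.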

[16] = at 5.0 µM (retest, dose inferred, filed as 0.5)
[17] = at 50.0 µM (retest, dose inferred, filed as 5.0)

Measured: growth inhibition

CC1C=CN(N(C)C)C2=C1C(=O)c1cnccc1C2=O (stereo not drawn)
active: [1]; at 11.0 µM 82% | [1]; at 33.0 µM 91% | [1]; at 100.0 µM 93% | [2]; at 33.0 µM 87% | [2]; at 100.0 µM 96% | [3]; [16] 81% | [3]; at 11.0 µM 86% | [3]; at 33.0 µM 93% | [3]; [17] 93% | [3]; at 50.0 µM 85% | [3]; at 100.0 µM 96% | [4]; at 33.0 µM 86% | [4]; [17] 95% | [4]; at 50.0 µM 92.2% | [4]; at 100.0 µM 96% | [5]; at 33.0 µM 89% | [5]; at 100.0 µM 95% | [6]; [17] 86% | [6]; at 50.0 µM 89.7% | [7]; at 33.0 µM 90% | [7]; at 100.0 µM 93% | [8]; at 50.0 µM 87.8% | [9]; at 33.0 µM 89% | [9]; at 50.0 µM 85.2% | [9]; at 100.0 µM 97% | [10]; at 33.0 µM 90% | [10]; at 100.0 µM 96% | [11]; at 33.0 µM 89% | [11]; at 100.0 µM 97% | [12]; at 33.0 µM 93% | [12]; at 100.0 µM 96% | [13]; [16] 83% | [13]; [17] 95% | [13]; at 50.0 µM 89.8% | [14]; at 3.7 µM 87% | [14]; at 11.0 µM 90% | [14]; at 33.0 µM 96% | [14]; at 100.0 µM 96%
inactive: [1]; at 1.2 µM -4% | [1]; at 3.7 µM 53% | [2]; at 1.2 µM -31% | [2]; at 3.7 µM 9% | [2]; at 11.0 µM 51% | [3]; at 1.2 µM 31% | [3]; at 3.7 µM 68% | [4]; at 1.2 µM -36% | [4]; at 3.7 µM -23% | [4]; [16] 30% | [4]; at 11.0 µM 49% | [5]; at 1.2 µM -70% | [5]; at 3.7 µM -31% | [5]; at 11.0 µM 46% | [6]; [16] 48% | [7]; at 1.2 µM -11% | [7]; at 3.7 µM 10% | [7]; at 11.0 µM 49% | [8]; [16] 25% | [8]; [17] -18% | [9]; at 1.2 µM -38% | [9]; at 3.7 µM -8% | [9]; [16] 12% | [9]; at 11.0 µM 46% | [9]; [17] 6% | [10]; at 1.2 µM 5% | [10]; at 3.7 µM 6% | [10]; at 11.0 µM 43% | [11]; at 1.2 µM -48% | [11]; at 3.7 µM -23% | [11]; at 11.0 µM 40% | [12]; at 1.2 µM 41% | [12]; at 3.7 µM 46% | [12]; at 11.0 µM 65% | [14]; at 1.2 µM 66%

S=c1[nH]nc(Cc2ccccc2)c(=S)[nH]1
active: [15]; at 33.0 µM 92% | [15]; at 100.0 µM 97% | [2]; at 11.0 µM 83% | [2]; at 33.0 µM 97% | [2]; at 100.0 µM 97% | [3]; at 33.0 µM 89% | [3]; at 50.0 µM 72.6% | [3]; at 100.0 µM 95% | [4]; at 33.0 µM 91% | [4]; [17] 75% | [4]; at 100.0 µM 96% | [5]; at 33.0 µM 94% | [5]; at 100.0 µM 97% | [6]; [17] 83% | [6]; at 50.0 µM 86.3% | [7]; at 33.0 µM 91% | [7]; at 100.0 µM 96% | [9]; at 33.0 µM 94% | [9]; [17] 79% | [9]; at 50.0 µM 71.2% | [9]; at 100.0 µM 97% | [10]; at 33.0 µM 94% | [10]; at 100.0 µM 95% | [11]; at 11.0 µM 77% | [11]; at 33.0 µM 96% | [11]; at 100.0 µM 96% | [12]; at 33.0 µM 95% | [12]; at 100.0 µM 97% | [14]; at 33.0 µM 94% | [14]; at 100.0 µM 97%
inactive: [15]; at 1.2 µM -47% | [15]; at 3.7 µM -14% | [15]; at 11.0 µM 30% | [2]; at 1.2 µM 23% | [2]; at 3.7 µM 47% | [3]; at 1.2 µM -17% | [3]; at 3.7 µM -6% | [3]; [16] 63% | [3]; at 11.0 µM 36% | [3]; [17] 55% | [4]; at 1.2 µM -8% | [4]; at 3.7 µM -6% | [4]; [16] 7% | [4]; at 11.0 µM 29% | [4]; at 50.0 µM 64.2% | [5]; at 1.2 µM -3% | [5]; at 3.7 µM 26% | [5]; at 11.0 µM 69% | [6]; [16] 41% | [7]; at 1.2 µM 26% | [7]; at 3.7 µM 25% | [7]; at 11.0 µM 35% | [8]; [16] 45% | [8]; [17] 67% | [8]; at 50.0 µM 39.4% | [9]; at 1.2 µM 16% | [9]; at 3.7 µM 21% | [9]; [16] 46% | [9]; at 11.0 µM 51% | [10]; at 1.2 µM -40% | [10]; at 3.7 µM -1% | [10]; at 11.0 µM 62% | [11]; at 1.2 µM 14% | [11]; at 3.7 µM 34% | [12]; at 1.2 µM 2% | [12]; at 3.7 µM 10% | [12]; at 11.0 µM 64% | [14]; at 1.2 µM 9% | [14]; at 3.7 µM 3% | [14]; at 11.0 µM 42%

Reference: PubChem BioAssay (NCI)
